Bioassay records as filed in PubChem.
Rows were chosen to be rich in hits. Some 8.5% of all compounds tested hit in one or more screens of this group.
GoLoco inh red: blocks human Gai1 binding to RGS12 GoLoco peptide, red readout | Gai1:RGS12 GoLoco peptide FP, rhodamine, 10 min | Potency, µM (series often up to 61.6 µM), inactives show at the top dose activity, negative = inhibition, usual class: inhibitors | 230,000 compounds, 0.44% hits; active means well fitted inhibition curve with a large enough effect, not every such curve was filed as active; inactive means no such curve, though single readings can be large or run the other way; further: potency means the concentration at half of the fitted maximal effect; nearly all actives have a fitted effect of over 30% in size
Sfp PPTase inh: inhibitors of Bacillus subtilis Sfp phosphopantetheinyl transferase. Biochemical Sfp PPTase activity, qHTS. 310,000 compounds, 3.5% hits. Potency, µM, inactives show largest response in the series, negative = inhibition, usual class: inhibitors. AID 1490; active means well fitted curve in the direction sought with a large enough effect; inconclusive means small, poorly fitted or top-dose-only effect, or another doubt; inactive means no such curve, though single readings can be large; an effect the other way counts as inactive or inconclusive;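 further: the enzyme is Sfp with the accession as filed and its product quenches rhodamine fluorescence; potency means the concentration at half of the fitted maximal effect; 0% = enzyme reaction without inhibitor and -100% = no enzyme wells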
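Fluorescence-quenching assay: 15 nM Sfp-PPTase preincubated 15 min at room temperature with compound, then 5 uM rhodamine-CoA and 12.5 uM BHQ-2-labelled YbbR peptide added. Fluorescence (ex 525/em 598 nm) read at start and after 30 min; difference gives rate.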
ALDH1A1 inh: ALDH1A1 (human) enzyme inhibition; P00352; Purified ALDH1A1, NADH fluorescence, propionaldehyde substrate; Potency, µM (top dose mostly 75.3 µM), for inactives: at the highest dose activity, negative = inhibition, usual class: inhibitors; 220,000 compounds, 7.3% hits; AID 1030;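 further: potency means the concentration at half of the fitted maximal effect; plate controls were no enzyme wells and a reference inhibitor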
FBPA coupling cs: coupling enzyme interference in Giardia aldolase counter-screen; coupling enzyme system counterscreen, AmpLite Red fluorescence; activity change, negative = inhibition, % at 58.2 µM, hits read low; 290,000 compounds, 0.67% hits; in the data active means activity change below about -30%
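Coupling enzymes only (glyceraldehyde-3-phosphate) + compound, at 57.5 uM final, 10 min RT; add substrate/coupling/AmpLite Red mix, 20 min RT; fluorescence ex 525/em 598 nm. Actives flag coupling-system interference.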
KDM4E inh: inhibitors of human JMJD2E histone demethylase. Potency, µM (series often up to 57.1 µM), for the others: at the top dose activity change, negative = inhibition, hits mostly inhibitors. JMJD2E catalytic domain, FDH-coupled NADH fluorescence (FDH is formaldehyde dehydrogenase). 230,000 compounds, 1.6% hits. AID 2147. B2RXH2;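 further: potency means the concentration at half of the fitted maximal effect; 0% = wells with enzyme and -100% = buffer wells without enzyme; nearly all actives have a fitted effect of over 50% in size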
Target sequence (B2RXH2 1-337 limits assumed): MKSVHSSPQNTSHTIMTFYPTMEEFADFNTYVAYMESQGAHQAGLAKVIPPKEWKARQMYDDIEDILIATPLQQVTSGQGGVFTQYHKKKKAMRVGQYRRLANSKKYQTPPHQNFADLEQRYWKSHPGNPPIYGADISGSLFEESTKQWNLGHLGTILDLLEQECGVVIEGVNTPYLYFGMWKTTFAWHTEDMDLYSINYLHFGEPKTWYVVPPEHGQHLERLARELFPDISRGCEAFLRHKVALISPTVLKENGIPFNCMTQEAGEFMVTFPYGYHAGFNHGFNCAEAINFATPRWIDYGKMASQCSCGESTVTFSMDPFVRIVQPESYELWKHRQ
NPSR antag: blocks cAMP signaling of the human neuropeptide S receptor; 220,000 compounds, 1% hits; Potency, µM (doses to about 38.3 µM), without a hit: at the highest dose activity change, negative = inhibition, most hits filed as inhibitors; Q6W5P4; CHO-NPSR cells, cAMP TR-FRET, antagonist mode; active means well fitted curve in the direction sought with a large enough effect; inconclusive means small, poorly fitted or top-dose-only effect, or another doubt; inactive means no such curve, though single readings can be large; an effect the other way counts as inactive or inconclusive; further: potency means the concentration at half of the fitted maximal effect; nearly all actives have a fitted effect of over 50% in size
Target sequence (Q6W5P4 whole entry, looked up): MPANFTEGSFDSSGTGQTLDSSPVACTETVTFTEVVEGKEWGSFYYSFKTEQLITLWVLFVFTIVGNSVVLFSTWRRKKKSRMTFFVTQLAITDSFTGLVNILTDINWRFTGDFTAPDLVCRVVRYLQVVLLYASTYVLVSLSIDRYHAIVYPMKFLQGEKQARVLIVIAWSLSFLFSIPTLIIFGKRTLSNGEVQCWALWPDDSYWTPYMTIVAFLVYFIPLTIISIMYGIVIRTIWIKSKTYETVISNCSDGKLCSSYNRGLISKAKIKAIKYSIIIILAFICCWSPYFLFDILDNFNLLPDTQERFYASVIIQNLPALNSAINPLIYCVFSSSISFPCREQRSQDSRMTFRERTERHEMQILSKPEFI
Active calls of the source: *; ? = inconclusive; · = no result given; ! = a repeat was not active; [ ] = remark or other dose. Unless noted, the call rests on the fitted dose curve; in most records, active means well fitted inhibition curve with a large enough effect (not every such curve was filed as active); inconclusive means small, poorly fitted or top-dose-only effect, or another doubt; inactive means no such curve, though single readings can be large or run the other way. Unless noted, on the % scale 0 is the no-effect control and ±100 the full control effect.

SMILES | GoLoco inh red | Sfp PPTase inh | ALDH1A1 inh | FBPA coupling cs | KDM4E inh | NPSR antag
Nc1cccnc1Sc1ccc(Cl)cc1 | 4% | 5% | ? | -5 | ? | 9%[46.1 µM]
Cc1ccc(C2NC(=O)c3c(sc4c3CCN(C)C4)N2)s1 (configuration not stated) | 72% | -2% | ? | 0 | ? | -27%[46.1 µM]
COc1ccc(CNC(=O)/C=C/c2ccco2)cc1OC | -11% | 45µM* | 3.5µM* | 1 | -11% | 4%
COc1cc(CN2CCNC(=O)C2CC(=O)NCCC2=CCCCC2)cc(OC)c1 (configuration not stated) | 2% | 4% | 20µM* | -2 | -19% | -1%
S=c1sc(SCCOc2ccccc2)nn1-c1ccccc1 | 5% | 20% | -8% | 0 | 2% | -11%
COc1ccc(C(=O)Nc2ncc3c(n2)CC(c2ccco2)CC3=O)cc1 (configuration not stated) | -2% | 50µM* | ? | 0 | -1% | 5%[7.67 µM]
Cn1c2ccc(F)cc2c2nnc(SCCN3CCOCC3)nc21 | · | ? | · | 3 | · | ·
CCOC(=O)c1cnc(-c2ccccc2)nc1N1CCOCC1 | 0% | 16% | -4% | 1 | 3% | -1%
Fc1ccccc1NC(=S)Nn1cnnc1 | · | 18µM* | · | · | · | ·
O=C1OCC(c2ccccc2)=C1c1ccc(S(=O)(=O)N2CCOCC2)s1 | 15% | -16% | 20µM* | 8 | -4% | -16%[46.1 µM]
COc1ccc(/C=C2\SC(=S)N(C(C(=O)O)c3ccccc3)C2=O)c(OC)c1 (configuration not stated) | 3% | 71µM* | · | 9 | 2% | -41%
Cc1cc(S(=O)(=O)N2CCCC2)ccc1OCC(=O)NCc1ccco1 | 1% | -26% | 10µM* | 2 | -1% | -6%[46.1 µM]
Cn1cc(C=O)c2ccccc21 | 7% | 6% | 2.8µM* | -3 | -3% | 2%
CCCCCn1c(=O)c2ccccc2n2c(=S)[nH]nc12 | · | 56µM* | · | 7 | · | ·
O=C(Cc1c(F)c(F)c(F)c(F)c1F)Nc1nc(-c2ccccc2)cs1 | · | -13% | · | -3 | · | ·
Cc1ccccc1N/N=C1\CCCNC1=O | -12% | ? | 10µM* | -13 | ? | -1%[46.1 µM]
COC(=O)c1sc2nc(-c3ccccc3)nc(N3CCN(C)CC3)c2c1C | 51% | 50µM* | ? | -1 | ? | 13%[46.1 µM]
CN(CCC(=O)c1ccccc1)CCC(=O)c1ccccc1 | · | 11% | · | 5 | · | ·
CCOc1ccc(CCNC(=O)c2oc3c(c2C)-c2[nH]ncc2CC3)cc1OCC | -3% | 4% | 10% | -24 | -8% | -6%
O=C(CSc1nnc(-c2ccccn2)o1)Nc1ccccc1F | · | -17% | · | · | · | ·
O=C(/C=C/c1ccccc1)c1ccc(NC2=NCCCS2)cc1 | 3% | -13% | -7% | 2 | -4% | -53%
O=C(NC1(C(F)(F)F)N=C2SCCN2C1=O)C1CCCCC1 (configuration not stated) | 9% | 63µM* | 2% | 6 | -4% | 3%[46.1 µM]
CC1CCCC(C)N1C(=O)CSc1nnnn1-c1cccc2c1CCCC2 (configuration not stated) | -6% | 4% | 28µM* | -2 | -6% | ?
O=C(CCc1ccc(Oc2cc([N+](=O)[O-])cc([N+](=O)[O-])c2)cc1)N1CCCCC1 | 3% | 14µM* | 4.5µM* | -2 | 8% | ?
O=C(CN1CCc2ccccc2C1)NC1CCCC1 | 3% | 0% | -9% | -1 | 1% | 4%
SMILES | GoLoco inh red | Sfp PPTase inh | ALDH1A1 inh | FBPA coupling cs | KDM4E inh | NPSR antag
CCOC(=O)N1CCN(C(=O)C2CCN(C(=O)c3ccc(C(C)(C)C)cc3)CC2)CC1 | · | 17% | · | 1 | · | ·
COc1cc(OC)c2c(c1)OC(=O)CC2c1ccccc1OC (configuration not stated) | -3%[88.7 µM] | -3% | -9% | 5 | · | ·
O=C(Cc1cccs1)NCCSc1c(-c2ccc(Cl)cc2)[nH]c2ccccc12 | 6% | 5% | ? | -6 | ? | 10µM*
Cc1ccc2nc(-c3cccc(S(=O)(=O)N(C)C)c3)cn2c1 | 40% | 6% | ? | -32* | 9% | -23%[46.1 µM]
Cn1cnnc1SCc1ccc(-c2ccc(Br)cc2)o1 | 18% | 45µM* | ? | 2 | -22% | -22%[46.1 µM]
CCNc1nc(NC(C)C)nc(N(C#N)CC(=O)OC)n1 | 3% | 0% | ? | -1 | 7% | 18%
COc1ccc(NC(=O)COc2cccc3c2CCN(C)C3=O)c(OC)c1 | · | 7% | · | · | · | ·
CC1(C)CC(=O)c2sc(NC(=O)c3ccccc3)nc2C1 | -9% | -6% | 2.8µM* | 5 | 3% | -20%
O=[N+]([O-])c1ccc(/C=N/Nc2nc(N3CCOCC3)nc(N3CCOCC3)n2)cc1 | 15% | 11% | 0% | 2 | -2% | 11%
COc1cccc(CC(NC(C)=O)C(=O)NC2CCN(c3nnnn3-c3ccccc3)CC2)c1OC (configuration not stated) | 9% | 24% | ? | 1 | 4% | 3%
CC(=O)Nc1ccc(NC(=O)Cn2cnc3c(cnn3C(C)(C)C)c2=O)cc1 | 1% | 30% | 16µM* | 0 | 5% | -9%[46.1 µM]
O=NCc1ccc([N+](=O)[O-])o1 | 11% | 8% | · | · | · | ·
O=c1[nH]nc(SCc2cc(Cl)ccc2Cl)c(=O)[nH]1 | 3% | 11% | · | 4 | 2% | -5%
CCCCOC(=O)/C=C\C(=O)OCCCC | -18% | -2% | · | -2 | 0% | 18%
CCOC(=O)NC(NC(=S)Nc1ccccc1OC)C(Cl)(Cl)Cl (configuration not stated) | 2% | 4% | -5% | 1 | ? | 6%
S=c1[nH]nc(-c2ccccc2)n1/N=C/c1cccc(Cl)c1 | · | -30% | · | -2 | · | ·
CCCCC1=CC2=CC(=O)C(C)(OC(=O)CC)C(=O)C2=CN1CCCCO (configuration not stated) | -20%[14.2 µM] | 22% | 8%[13.5 µM] | -35*! | 13µM*! | 1%
O=C1OC(/C(=C\Nc2ccc(F)cc2F)[N+](=O)[O-])c2ccccc21 (configuration not stated) | -8% | ? | ? | 2 | -12% | -19%
COc1ccccc1NC(=O)/C=C\C(=O)O | -5% | 16% | 0% | -2 | -12% | 2%
CC(NC(=O)CCCCCNC(=O)N1CCn2c1nc1ccccc12)c1ccccc1 (configuration not stated) | · | -2% | · | -3 | · | ·
Cc1cc(NC(=S)N(Cc2ccc(Cl)cc2)Cc2ccc(C(=O)O)cc2)ccc1Cl | -4% | -6% | -5% | 2 | -2% | -52%
CC(C(N)=O)N1C(=O)c2cccc3cccc1c23 (configuration not stated) | 8% | 6% | 5% | -18 | -23% | -5%[46.1 µM]
CCCCC(=O)Nc1ncc([N+](=O)[O-])s1 | 5% | 13% | -1% | 1 | -3% | 7%
O=C(N/N=C/c1cc(Cl)cc([N+](=O)[O-])c1O)c1ccccc1NS(=O)(=O)c1cccs1 | 77% | 8% | · | 12 | 6.3µM* | 32%
COc1cc(C(c2c(O)cc(C)[nH]c2=O)c2c(O)cc(C)[nH]c2=O)ccc1O | · | 7% | · | 0 | · | ·
